Results taken from PubChem BioAssay (Tox21).
Records with an inconclusive call do not appear. Activity calls are given as the source filed them. Calls follow the shape of the dose curve; as a rule, active = well fitted inhibition curve with a large enough effect in the repeat runs; inconclusive = weak or mixed curves; inactive = no such curve, though single readings can be large or run the other way.

These compounds were tested against Cytochrome P450 2C9 (Homo sapiens) (UniProt P11712) (assay: Cytochrome P450 Family 2 Subfamily C Member 9 (CYP2C9) small molecule antagonists: luciferase reporter qHTS assay (AID 1671198; also: nearly all actives have a fitted effect of over 50% in size)). Settings: P450-Glo CYP2C9 enzyme assay, luciferin luminescence; series mostly up to 115 µM; activity change, negative = inhibition: at the top concentration.
Sequence of Cytochrome P450 2C9 (Homo sapiens) (P11712 whole entry, looked up): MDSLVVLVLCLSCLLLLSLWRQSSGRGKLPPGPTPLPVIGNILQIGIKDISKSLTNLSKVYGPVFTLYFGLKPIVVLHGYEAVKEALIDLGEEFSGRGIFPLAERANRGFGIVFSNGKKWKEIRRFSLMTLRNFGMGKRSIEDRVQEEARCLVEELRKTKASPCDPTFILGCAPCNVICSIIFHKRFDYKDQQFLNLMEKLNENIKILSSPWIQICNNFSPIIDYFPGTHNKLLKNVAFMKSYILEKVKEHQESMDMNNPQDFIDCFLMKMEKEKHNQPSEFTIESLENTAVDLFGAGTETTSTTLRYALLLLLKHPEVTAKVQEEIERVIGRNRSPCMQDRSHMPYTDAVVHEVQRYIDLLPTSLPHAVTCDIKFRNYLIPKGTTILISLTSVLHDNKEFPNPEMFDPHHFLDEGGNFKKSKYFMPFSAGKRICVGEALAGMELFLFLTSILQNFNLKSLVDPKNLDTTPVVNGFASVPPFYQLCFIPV
Source text: U.S. Tox21 Program National Center for Advancing Translational Sciences [NCATS] U.S. Environmental Protection Agency [EPA] National Institutes of Environmental Health Sciences [NIEHS] National Toxicology Program [NTP] U.S. Food and Drug Administration [FDA] Tox21 Assay Overview: Cytochrome P450 (CYP) enzymes are membrane-bound hemeproteins that play a key role in metabolism of drugs and xenobiotics. Evaluation of the effect of chemicals on CYP isozymes is useful to minimize the adverse drug reactions and toxicities in drug development process. Tox21 chemicals were tested for their effect on CYP enzyme activities by using P450-Glo (TM) screening systems (Promega Corporation, Madison, WI). These systems provide a luminescent method containing proluciferin substrates and are converted to luciferin products by CYP isozymes. The luciferin products formed are detected with a luciferin detection reagent, and the amount of light produced is proportional to CYP activity. P450-Glo (TM) CYP2C9 screening system (Catalog. No. V9790) was used to detect the compounds that interfere in CYP2C9 activity.
Tox21 Assay Protocol Summary: Two ul of enzyme-substrate mix was dispensed into medium binding white/solid 1536-well plates (Greiner Bio-One North America Inc., Monroe, NC) using a BioRaptr Flying Reagent Dispenser (FRD, Beckman Coulter, Brea, CA). […] The assay plates were incubated at room temperature for 10 min. Then 2 ul of NADPH regeneration solution was added to each well of the assay plates using an FRD and incubated at 37C for 1 h. The reaction was stopped by adding 4 ul of detection reagent using an FRD and after 20 min incubation at room temperature the luminescence signal was measured using a ViewLux plate reader (Perkin Elmer, Shelton, CT). Data were expressed as relative luminescence units.
% is scaled to controls: 0 for no effect and ±100 for the full control effect; potency is read from the fitted curve at half-maximal effect.

Row | Structure (SMILES) | activity change, negative = inhibition | Potency
1 | COc1cc(O)cc(O)c1 | -8.52% [at 53 µM] (inactive) | –
2 | COc1cc(C)cc(O)c1 | -13% (inactive) | –
3 | NS(=O)(=O)c1cc(C2(O)NC(=O)c3ccccc32)ccc1Cl (stereo not given) | -7.93% [at 53 µM] (inactive) | –
4 | NC(=S)Nc1cccc2ccccc12 | -2.82% [at 10.5 µM] (inactive) | –
5 | CCO[Si](C)(OCC)OCC | -6.92% (inactive) | –
6 | C1CCCCCCCCCCC1 | -1.08% [at 23.6 µM] (inactive) | –
7 | OCCCCCCO | – | 40.4 µM (active)
8 | C=C(C)C(=O)OCCCCCCCCCCCCCCCCCC | -1.15% [at 23.6 µM] (inactive) | –
9 | Nc1ccc2cc(S(=O)(=O)O)ccc2c1 | – | 50.2 µM (active)
10 | OCCN1C[C@H](O)[C@@H](O)[C@H](O)[C@H]1CO | -8.13% [at 53 µM] (inactive) | –
11 | Cc1ccc(N)cc1[N+](=O)[O-] | – | 35.8 µM (active)
12 | Cc1onc(-c2ccccc2)c1-c1ccc(S(N)(=O)=O)cc1 | – | 13.8 µM (active)
13 | COCCOC(=O)CC#N | -14.4% (inactive) | –
14 | CO[Si](CCCNCCC[Si](OC)(OC)OC)(OC)OC | 2.17% (inactive) | –
15 | N#CCN(CC#N)CCN(CC#N)CC#N | -13.1% (inactive) | –
16 | OC[C@H]1O[C@@H]2O[C@H]3[C@H](O)[C@@H](O)[C@@H](O[C@H]4[C@H](O)[C@@H](O)[C@@H](O[C@H]5[C@H](O)[C@@H](O)[C@@H](O[C@H]6[C@H](O)[C@@H](O)[C@@H](O[C@H]7[C@H](O)[C@@H](O)[C@@H](O[C@H]8[C@H](O)[C@@H](O)[C@@H](O[C@H]9[C@H](O)[C@@H](O)[C@@H](O[C@H]1[C@H](O)[C@H]2O)O[C@@H]9CO)O[C@@H]8CO)O[C@@H]7CO)O[C@@H]6CO)O[C@@H]5CO)O[C@@H]4CO)O[C@@H]3CO | -7.46% [at 53 µM] (inactive) | –
17 | CCCCCCCCCCCCCCCCCC(=O)OCCCCCCCCCCCCCC(C)C | 3.58% (inactive) | –
18 | CCC(=O)Nc1cccc(N)c1 | -17.3% (inactive) | –
19 | CCO[Si](CCCN=C=O)(OCC)OCC | -0.56% (inactive) | –
20 | CCOC(=O)Nc1ccc2c(c1)N(C(=O)CCN1CCOCC1)c1ccccc1S2 | – | 15.5 µM (active)

Row | Structure (SMILES) | activity change, negative = inhibition | Potency
21 | C#CC(C)(O)CC(C)C (stereo not given) | -16.6% (inactive) | –
22 | CC(C)[C@H](N)C(=O)OCCOCn1cnc2c(=O)[nH]c(N)nc21 | 3.37% [at 53 µM] (inactive) | –
23 | CCCC(C)CO (stereo not given) | -6.6% (inactive) | –
24 | CSc1nc(NC2CC2)nc(NC(C)(C)C)n1 | – | 35.6 µM (active)
25 | C=C[Si](OC)(OC)OC | -0.622% (inactive) | –
26 | CCCOc1ccccc1-c1nc2n[nH]nc2c(=O)[nH]1 | -6.51% [at 53 µM] (inactive) | –
27 | O=c1[nH]c2ccccc2c(=O)n1CCCl | -6.58% [at 53 µM] (inactive) | –
28 | NCC[C@H](O)C(=O)N[C@@H]1C[C@H](N)[C@@H](O[C@H]2O[C@H](CN)[C@@H](O)[C@H](O)[C@H]2O)[C@H](O)[C@H]1O[C@H]1O[C@H](CO)[C@@H](O)[C@H](N)[C@H]1O | 0.45% [at 0.435 µM] (inactive) | –
29 | CC(CCO)CCCC(C)(C)O (stereo not given) | -14.3% (inactive) | –
30 | CC(C)CCOC(=O)CC(C)C | -5.45% (inactive) | –
31 | OC/C=C/c1ccccc1 | – | 52.6 µM (active)
32 | CSc1ccc(C=O)cc1 | -17.5% (inactive) | –
33 | C[C@H]1O[C@@H](n2cc(F)c(=O)[nH]c2=O)[C@H](O)[C@@H]1O | 1.24% [at 53 µM] (inactive) | –
34 | CCCCCCC(=O)OCC | – | 71 µM (active)
35 | COc1ccc2cc(C=O)ccc2c1 | – | 17.4 µM (active)
36 | C(=C(c1ccccc1)c1ccccc1)c1ccccc1 | – | 5.03 µM (active)
37 | CCCCCCC(CCCCCCCCCCC(=O)OCC(COC(C)=O)OC(C)=O)OC(C)=O (stereo not given) | – | 2.45 µM (active)
38 | CCCCCCOC(=O)c1ccccc1O | -14.1% (inactive) | –
39 | O=C1C(CCS(=O)c2ccccc2)C(=O)N(c2ccccc2)N1c1ccccc1 (stereo not given) | – | 30.9 µM (active)
40 | Nc1[nH]c(=O)ncc1F | -1.36% [at 53 µM] (inactive) | –
